NR5A2 inv ag: NR5A2 inverse agonism in reporter assay; 360,000 tested, 0.13% active; inhibition, % at 3.6 µM; O00482; HEK293T StAR-luciferase reporter, LRH-1 transfected, 24 h; AID 602396;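 active = inhibition above the mean inhibition of all tested compounds plus 3 SD, cut at about 73% in these data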;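 also: 0% = DMSO wells and 100% = reporter-only cells lacking LRH-1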
Target sequence (O00482 whole entry, looked up): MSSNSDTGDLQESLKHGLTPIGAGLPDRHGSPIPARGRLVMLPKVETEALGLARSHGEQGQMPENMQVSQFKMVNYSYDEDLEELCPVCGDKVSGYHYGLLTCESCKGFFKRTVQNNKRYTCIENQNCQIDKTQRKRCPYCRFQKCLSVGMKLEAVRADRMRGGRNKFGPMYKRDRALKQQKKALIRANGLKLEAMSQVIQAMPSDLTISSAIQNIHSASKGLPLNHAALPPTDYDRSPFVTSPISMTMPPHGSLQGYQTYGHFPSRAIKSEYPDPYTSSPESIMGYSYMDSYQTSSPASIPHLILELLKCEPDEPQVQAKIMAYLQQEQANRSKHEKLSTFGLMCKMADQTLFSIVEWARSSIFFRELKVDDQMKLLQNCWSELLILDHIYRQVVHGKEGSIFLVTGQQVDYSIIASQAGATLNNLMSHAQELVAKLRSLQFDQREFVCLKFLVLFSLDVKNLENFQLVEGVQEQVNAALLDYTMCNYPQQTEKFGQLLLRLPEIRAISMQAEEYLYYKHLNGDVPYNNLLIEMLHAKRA
NCOA1 inh: inhibitors of human steroid receptor coactivator 1 (SRC1); Q15788; HEK293 GAL4-SRC1 luciferase reporter, luminescence; inhibition, % at 3.6 µM; 360,000 tested, 0.12% active; AID 588354;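 active = inhibition above the campaign mean plus 3 SD, with each screening campaign given its own cutoff, cut at about 60% in these data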;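 also: 0% = DMSO treated cells and 100% = gossypol at 36 µM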
Gli-Sufu antag: blocks Gli-Sufu signaling in a luciferase reporter; Sufu-KO-LIGHT fibroblasts, Gli luciferase reporter luminescence; 340,000 tested, 0.74% active; inhibition, % at 5 µM;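 active = inhibition above about 55%, limit read from the data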;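 also: 0% = DMSO-treated cells and 100% = wells with medium but no cells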
Shn3 3UTR inh: reduces Shn3 3'UTR luciferase signal in osteoblasts | inhibition, % at 12.5 µM | 360,000 tested, 0.52% active | Clone20 osteoblast Shn3 3'UTR firefly luciferase, 24 h | AID 588674;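 active = mean inhibition of at least 75% with every replicate also reaching 75%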;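 also: 0% = median of neutral control wells and 100% = pilot-screen positive control compound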
SRC3 inh: human NCOA3 inhibition; AID 588352; 360,000 tested, 0.17% active; HEK293 GAL4-SRC3 luciferase reporter, luminescence; Q9Y6Q9; inhibition, % at 3.6 µM;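 active = inhibition above a per-campaign cutoff, the mean of all compounds plus 3 SD, cut at about 60% in these data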;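 also: 0% = DMSO-treated cells and 100% = gossypol-treated cells at 36 µM; higher means less SRC3-driven luciferase light from the GAL4 reporter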
SRC2 inh: human SRC2 (NCOA2) inhibition. Q15596. HEK293 GAL4-SRC2 luciferase reporter, luminescence. inhibition, % at 9 µM. 370,000 tested, 0.17% active. AID 651957;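 active = inhibition above the mean inhibition of all tested compounds plus 3 SD, set per campaign, cut at about 52% in these data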;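 also: 0% = DMSO treated cells and 100% = cells given Gossypol at 36 µM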
Gli antag conf: Gli-SUFU antagonism confirmation, single concentration; shares compounds with Gli-Sufu antag; Sufu-KO-LIGHT cells, Gli luciferase reporter, luminescence; inhibition, % at 5 µM; 2,500 tested, 40% active; AID 602428;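 active = mean inhibition at 5 µM reaching about 45%, limit read from the data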;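 also: plate controls were DMSO-treated cells for no effect and wells lacking cells for full effect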
SufuKO cytotox: counter-screen for Gli-SUFU antagonists: cytotoxicity. shares compounds with Gli-Sufu antag. Sufu-KO-LIGHT cells cytotoxicity, ATP luminescence. cytotoxicity, % at 5 µM. 2,500 tested, 32% active. AID 651994;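 active = mean cytotoxicity at 5 µM above about 25%, limit read from the data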;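 also: cells exposed to compound overnight for roughly 16 to 18 hours; plate controls were DMSO wells with cells for no effect and medium without cells for full effect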
Wnt3a counter: Wnt3a reporter inhibition counter-screen. shares compounds with Gli-Sufu antag. Wnt-LIGHT cells, Wnt3a-driven luciferase reporter, luminescence. inhibition, % at 6.25 µM. 2,500 tested, 20% active. AID 651995;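 active = mean inhibition above about 25%, limit read from the data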
Starred values were filed as active, the others as inactive. In the library only some 1.1% were active in any assay of this set; here they are far more common.

How did COc1ccc(O)c(/C=N/n2c(-c3ccco3)csc2=Nc2cccnc2)c1 do in these assays?
NR5A2 inv ag: -4; NCOA1 inh: -19; Gli-Sufu antag: 0; Shn3 3UTR inh: 6; SRC3 inh: 3; SRC2 inh: -37

Results for Cc1ncc(CO)c(/C=N/NC(=O)c2cc(Br)ccc2O)c1O ?
NR5A2 inv ag: 9; NCOA1 inh: -7; Gli-Sufu antag: 96*; Shn3 3UTR inh: -1; SRC3 inh: 9; SRC2 inh: 13; Gli antag conf: 9; SufuKO cytotox: 22; Wnt3a counter: 3

How did CCOc1cc(/C=N/O)ccc1OCc1ccc([N+](=O)[O-])cc1 do in these assays?
NR5A2 inv ag: 9; NCOA1 inh: -9; Gli-Sufu antag: -10; Shn3 3UTR inh: -6; SRC3 inh: 5; SRC2 inh: 13

How did COc1ccc(/C=N/N2CCN(c3ccccc3OC)CC2)cc1OC do in these assays?
NR5A2 inv ag: -20; NCOA1 inh: -23; Gli-Sufu antag: -10; Shn3 3UTR inh: -16; SRC3 inh: -13; SRC2 inh: -7

What do the screens show for `Cc1ccc(C[n+]2cc(-c3ccc(Cl)cc3)n3c2CCC3)cc1`?
NR5A2 inv ag: 22; NCOA1 inh: 17; Gli-Sufu antag: 77*; Shn3 3UTR inh: 12; SRC3 inh: 14; SRC2 inh: 1; Gli antag conf: 79*; SufuKO cytotox: 32*; Wnt3a counter: 19

How did N#CC(C#N)=C1C=CC=CN1/C(=C\c1ccco1)C(=O)c1ccc(-c2ccccc2)cc1 do in these assays?
NR5A2 inv ag: -11; NCOA1 inh: -55; Gli-Sufu antag: 14; Shn3 3UTR inh: 16; SRC3 inh: -10; SRC2 inh: 21

Results for Cc1ccccc1Cn1c(C)nc2ccccc21 ?
NR5A2 inv ag: 37; NCOA1 inh: 31; Gli-Sufu antag: 69*; Shn3 3UTR inh: 75; SRC3 inh: 24; SRC2 inh: 35; Gli antag conf: 56*; SufuKO cytotox: 36*; Wnt3a counter: 30*

Results for Cc1cccc(OCCn2cc(/C=N/NC(=O)c3ccncc3)c3ccccc32)c1 ?
NR5A2 inv ag: -12; NCOA1 inh: 12; Gli-Sufu antag: 96*; Shn3 3UTR inh: 0; SRC3 inh: 1; SRC2 inh: -17; Gli antag conf: 27; SufuKO cytotox: 29*; Wnt3a counter: -13

Results for CCOC(=O)c1cc([N+](=O)[O-])sc1NC(=O)c1ccc(S(=O)(=O)N2CC3(C)CC2CC(C)(C)C3)cc1 (stereo unspecified) ?
NR5A2 inv ag: 2; NCOA1 inh: 9; Gli-Sufu antag: 71*; Shn3 3UTR inh: 21; SRC3 inh: -2; SRC2 inh: -7; Gli antag conf: 82*; SufuKO cytotox: 27*; Wnt3a counter: 50*

How did COc1ccc(C(C(=O)NC2CCCCC2)N(C(=O)CCl)c2ccc(Cl)cc2)cc1 (stereo unspecified) do in these assays?
NR5A2 inv ag: 0; NCOA1 inh: 11; Gli-Sufu antag: 85*; Shn3 3UTR inh: 94*; SRC3 inh: 49; Gli antag conf: 33; SufuKO cytotox: 28*; Wnt3a counter: -13

How did CCNC(=S)N(CCc1cccc(C)c1)Cc1cc2cc(OC)c(OC)cc2[nH]c1=O do in these assays?
NR5A2 inv ag: 1; NCOA1 inh: 5; Gli-Sufu antag: 52; Shn3 3UTR inh: -11; SRC3 inh: 20; SRC2 inh: -46; Gli antag conf: 14; SufuKO cytotox: 25; Wnt3a counter: -22

How did CCOc1cccc(/C=N/NC(=O)c2cccnc2)c1O do in these assays?
NR5A2 inv ag: -3; NCOA1 inh: 32; Gli-Sufu antag: 59*; Shn3 3UTR inh: 70; SRC3 inh: 21; SRC2 inh: -27; Gli antag conf: 30; SufuKO cytotox: 15; Wnt3a counter: 33*

Results for CCCn1c(O)c(N=NC(=O)c2ccco2)c2ccccc21 ?
NR5A2 inv ag: -5; NCOA1 inh: -8; Gli-Sufu antag: 7; Shn3 3UTR inh: -9; SRC3 inh: 9; SRC2 inh: -8

Results for Cc1cc(NC(=O)c2ccc(NS(=O)(=O)c3ccccc3)cc2)no1 ?
SRC2 inh: 19

What do the screens show for `COc1ccc(/C=C/C2=CCN(Cc3ccc(OC)cc3)CC2)cc1`?
NR5A2 inv ag: 31; NCOA1 inh: -1; Gli-Sufu antag: 50; Shn3 3UTR inh: 18; SRC3 inh: 16; SRC2 inh: 4; Gli antag conf: 18; SufuKO cytotox: 11; Wnt3a counter: -48

Results for Cn1c(N2CCCC2)nc2c1c(=O)n(Cc1ccc(F)cc1)c(=O)n2C ?
NR5A2 inv ag: 16; NCOA1 inh: -13; Gli-Sufu antag: 53; Shn3 3UTR inh: 28; SRC3 inh: 5; SRC2 inh: 0; Gli antag conf: 12; SufuKO cytotox: 2; Wnt3a counter: -20

What do the screens show for `Clc1ccc(SCCOCCN2CCOCC2)cc1`?
NR5A2 inv ag: 11; NCOA1 inh: 1; Gli-Sufu antag: 1; Shn3 3UTR inh: -2; SRC3 inh: 13; SRC2 inh: -21

What do the screens show for `C[C@@H]1CCN(C2CC2)S(=O)(=O)c2ccc(N3CCC[C@H]3CO)cc2O1`?
SRC2 inh: 3

How did COC(=O)c1ccccc1NC(=O)CSc1nc(C)cc(C)n1 do in these assays?
NR5A2 inv ag: 4; NCOA1 inh: -2; Gli-Sufu antag: 4; Shn3 3UTR inh: 4; SRC3 inh: 19; SRC2 inh: -24

What do the screens show for `COc1ccc(/C=N/NC(=O)c2ccc(CSc3nc(C)cc(C)n3)cc2)cc1O`?
NR5A2 inv ag: 19; NCOA1 inh: -41; Gli-Sufu antag: 2; Shn3 3UTR inh: -27; SRC3 inh: 0; SRC2 inh: -14

How did Cc1cc(C)n2nc(SCC(=O)c3cc(C)n(-c4cc(C)on4)c3C)nc2n1 do in these assays?
NR5A2 inv ag: 1; NCOA1 inh: 10; Gli-Sufu antag: 55; Shn3 3UTR inh: 82; SRC3 inh: 21; SRC2 inh: 23; Gli antag conf: 52*; SufuKO cytotox: 30*; Wnt3a counter: 34*

Results for COC(=O)[C@]12C[C@H](CC(=O)NCC3CCCCC3)C(=O)N(Cc3cccc4ccccc34)C1=C[C@H](COCc1ccccc1)O[C@@H]2C ?
SRC2 inh: -22

What do the screens show for `Cc1ccc(S(=O)(=O)Nc2ccc(-n3c(C)nc4ccccc4c3=O)cc2)cc1`?
NR5A2 inv ag: 15; NCOA1 inh: -7; Gli-Sufu antag: 82*; Shn3 3UTR inh: -7; SRC3 inh: 3; SRC2 inh: 1; Gli antag conf: 20; SufuKO cytotox: 21; Wnt3a counter: -10

Source: PubChem BioAssay
